The supplement of paper PMC13380429

What was measured:
[1] = test system: Vero E6 infected with SARS-CoV-2; test: morphology score (similarity to uninfected cells); higher = more like uninfected cells; settings: 24 h
[2] = test system: Vero E6 infected with SARS-CoV-2; test: SARS-CoV-2 infection rate relative to infected DMSO; higher = more infection, active = 60 or less; settings: 24 h

| SMILES | morphology score [1] | SARS-CoV-2 infection rate [2] |
| --- | --- | --- |
| Cc1ncc(CO)c(CO)c1O [pyridoxine] (10 µM) | 0.0823 | 108% (inactive) |
| CC(=O)N[C@@H](CC(=O)O)C(=O)N[C@@H](CCC(=O)O)C(=O)O [spaglumic-acid] (10 µM) | 0.121 | 88.5% (inactive) |
| CCc1ccc(CCOc2ccc(CC3SC(=O)NC3=O)cc2)nc1 (stereo not given) [pioglitazone] (10 µM) | 0.077 | 110% (inactive) |
| CCCCC(=O)O[C@]1(C(=O)CO)CC[C@H]2[C@@H]3CCC4=CC(=O)CC[C@]4(C)[C@H]3[C@@H](O)C[C@@]21C [hydrocortisone-valerate] (10 µM) | 0.0807 | 107% (inactive) |
| CCOc1cc2ncc(C#N)c(Nc3ccc(OCc4cccc(F)c4)c(Cl)c3)c2cc1NC(=O)/C=C/CN(C)C (10 µM) | -0.202 | 99.5% (inactive) |
| Cc1ccc(Cl)c(OCC(O)CNC(C)(C)C)c1 (stereo not given) [bupranolol] (10 µM) | -0.00864 | 111% (inactive) |
| COc1cc2ncnc(Nc3cccc(Br)c3)c2cc1OC (10 µM) | -0.238 | 104% (inactive) |
| COCCOc1ccc(N2CCN(CCn3ncc4c3nc(N)n3nc(-c5ccco5)nc43)CC2)cc1 [preladenant] (10 µM) | 0.0084 | 111% (inactive) |
| CCn1cnc2c(Nc3cccc(Cl)c3)nc(N[C@@H]3CCCC[C@@H]3N)nc21 (0.833333 µM) | -0.35 | 114% (inactive) |
| Cc1c(CN2CCN(C(=O)[C@H](C)O)CC2)sc2c(N3CCOCC3)nc(-c3cnc(N)nc3)nc12 (10 µM) | -0.0562 | 113% (inactive) |
